# Key:
# Assay type in all cases: functional
# [1] = target: Solute carrier family 2, facilitated glucose transporter member 1 (Homo sapiens) (UniProt P11166); assay: ST_JUDE_LEISH: Cytotoxicity at 2uM final concentration against transgenic Leishmania Mexicana promastigotes LmGLUT1 that are glucose transport deficient and complemented with the human glucose transporter GLUT1. Activity is measured by DNA content using SYBR green in vitro
# [2] = target: Hexose transporter 1 (Plasmodium falciparum) (UniProt O97467); assay: ST_JUDE_LEISH: Cytotoxicity at 2uM final concentration against transgenic Leishmania Mexicana promastigotes LmPfHT that are glucose transport deficient and complemented with the Plasmodium falciparum hexose transporter. Activity is measured by DNA content using SYBR green in vitro
# [3] = target: Glucose transporter (Leishmania mexicana) (UniProt O61059); assay: ST_JUDE_LEISH: Cytotoxicity at 2uM final concentration against transgenic Leishmania Mexicana promastigotes LmGT2 that are glucose transport deficient and complemented with the L. Mexicana glucose transporter 2. Activity is measured by DNA content using SYBR green in vitro
# Solute carrier family 2, facilitated glucose transporter member 1 (Homo sapiens), sequence (P11166 whole entry): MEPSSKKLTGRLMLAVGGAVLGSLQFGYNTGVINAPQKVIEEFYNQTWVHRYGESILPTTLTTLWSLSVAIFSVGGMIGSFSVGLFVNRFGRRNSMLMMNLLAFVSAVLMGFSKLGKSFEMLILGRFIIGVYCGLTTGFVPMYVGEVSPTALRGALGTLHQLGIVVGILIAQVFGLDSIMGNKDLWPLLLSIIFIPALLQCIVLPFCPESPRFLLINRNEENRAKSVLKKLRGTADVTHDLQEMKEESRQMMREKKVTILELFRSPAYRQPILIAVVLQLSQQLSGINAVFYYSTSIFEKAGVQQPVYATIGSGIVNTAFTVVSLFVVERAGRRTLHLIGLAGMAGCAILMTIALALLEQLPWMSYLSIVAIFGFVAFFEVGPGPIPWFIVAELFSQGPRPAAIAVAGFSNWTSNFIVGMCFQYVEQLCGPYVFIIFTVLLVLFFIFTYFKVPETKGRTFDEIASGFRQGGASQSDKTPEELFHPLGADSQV
SMILES,inhibition [1] [%],inhibition [2] [%],inhibition [3] [%]
COc1cccc(COCC(O)CN(CCc2ccccn2)C(=O)c2ccccc2F)c1 (stereo not drawn),2.13,2.79,2.65
O=C(Nc1cccc(-c2cccc(F)c2)c1)C1CCN(Cc2ccc(O)cc2)CC1,2.54,2.14,2.19
CCn1c(-c2nonc2N)nc2c(-c3cccc(NC(=O)Nc4ccc(Cl)cc4)c3)ncc(OCCCN)c21,1.03,0.62,1.46
O=C(Nc1ccc(-c2nc3ccccc3[nH]2)cc1)c1ccc(S(=O)(=O)N2CCCCC2)cc1,3.08,4.17,0.68
CCN(CCCN1CCCCC1)c1cc(C)nc(Nc2ccc(Br)cc2F)n1,0.13,2.96,1.34
CCCCCCNC(=O)C1Cc2c([nH]c3cc(Cl)ccc23)C2(CCN(CCC)CC2)N1 (stereo not drawn),3.28,2.13,2.32
Cc1ccc2[nH]c3c(NCCCN(C)C)ncnc3c2c1,-1.63,-0.22,-0.28
COc1ccc2nccc([C@@H](O)CN3CCC(NCc4ccc5c(n4)NC(=O)CS5)C(F)C3)c2c1 (stereo partly drawn),2.08,1.5,1.99
COc1cc(Nc2nccc(N3CCC(NC(=O)c4cc5ccccc5s4)C3)n2)cc(OC)c1OC (stereo not drawn),0.5,0.56,-0.45
CC(C)(C)Nc1cc(C(=O)N[C@@H](Cc2ccccc2)[C@H](O)CNC2CCOCC2)cc(N2CCCCS2(=O)=O)c1,0.29,0.07,-0.61
CS(=O)(=O)Nc1cccc(-c2cnc3[nH]cc(-c4ccc(CCC(=O)O)cc4)c3c2)c1,2.69,1.66,4.76
CC(C)(C)c1ccc(NC(=O)c2ccc(CN3CCCN(CC4CCCCC4)CC3)cc2)cc1,3.27,1.6,5.35
CCCCOP(=O)(OCCCC)C(=Cc1ccc(O)c2ccccc12)P(=O)(OCCCC)OCCCC,5.02,4.67,5.24
COc1cc(Cc2cnc(N)nc2N)cc(OCCCCC#N)c1OC,2.09,1.74,5.77
COc1ccccc1CC1CCCN(C2CCC(NC(=O)c3cc4ccccc4[nH]3)CC2)C1 (stereo not drawn),0.46,0.32,-0.6
COc1ccc(NC(=O)[C@H](Cc2ccccc2)Nc2cc(C)nc(NCc3ccccc3C)n2)cc1,4.42,5.01,2.59
COc1ccc(NC(=O)C2c3ccccc3C(=O)N(C3CCCC3)C2c2cccs2)cc1OC (stereo not drawn),2.85,5.65,0.45
O=[N+]([O-])c1cccc(/C=N/Nc2ccnc3ccc(C(F)(F)F)cc23)c1,4.51,2.45,0.3

SMILES,inhibition [1] [%],inhibition [2] [%],inhibition [3] [%]
Cc1cc(C2CCN(CCCCNC(=O)c3ccc(NC(=O)c4ccc(Cl)cc4)cc3)CC2)c(C)cc1OCc1ccncc1,8.72,7.09,7.42
Cc1ccccc1C(=O)Nc1cccc(-c2nc3ncccn3c2C)c1,3.33,3.11,1.25
Cc1cc(NC(=O)Nc2ccc(Oc3ccccc3)cc2)c2ccccc2n1,0.26,1.44,-0.34
Cc1cccn2c(=O)c3cc(C(=O)NCc4cccnc4)c(=N)n(CCc4ccccc4)c3nc12,3.35,4.08,1.6
COc1cc(C2CCN(CCCCNC(=O)c3ccc(NC(=O)c4cc(C(F)(F)F)cc(C(F)(F)F)c4)cc3)CC2)ccc1OC(C)C,1.12,0.93,1.71
COc1ccc2nccc(N(C)CC3(O)CCN(CCc4ccc5c(c4)NC(=O)CS5)CC3)c2n1,6.99,6.89,6.32
CCOc1ccc2c(=NN=Cc3ccc(OC)c(OC)c3)cc(C)[nH]c2c1,4.95,3.84,-0.04
COc1ccc(CN2CCC(CNCc3cccc(-c4ccccc4)c3)CC2)cc1,3.34,0.46,3.8
Cc1nc(C)c(-c2ccc(C(=O)c3ccc(Cl)cc3)cc2)c(O)c1Cl,8.16,10.4,9.25
O=C(Nc1cccc(-c2nn3ccccc3c2-c2ccnc(Nc3cccc(N4CCCC4=O)c3)n2)c1)c1cc(F)ccc1F,2.51,3.22,1.96
FC(F)(F)c1ccc2[nH]ccc(=NN=Cc3cccnc3)c2c1,1.46,1.75,5.22
CC1CN(c2ccc(NC(=O)c3ccc(F)cc3)cc2)CCN1Cc1cccc(F)c1 (stereo not drawn),3.88,2.84,4.01
CN1CCN(c2ncnc3ccc(NC(=O)Nc4ccc(Cl)c(Cl)c4)cc23)CC1,5,2.35,5.24
CCOC(=O)c1c(CSc2ccccc2)oc2cc(CN(C)C)c(O)c(Cl)c12,1.18,0.44,-0.41
C=CC[C@@H](C(=O)OCC)[C@@H]1[C@@H](N(CC=C)C(=O)OC(C)(C)C)CCN1C(=O)OCc1ccccc1,2.71,1.22,1.42
CCN(CCNS(C)(=O)=O)c1ccc(N)c(C)c1,1.65,1.06,1.72
CC1CN(Cc2ccc(-c3ccc(-c4nc5cc(F)ccc5[nH]4)s3)cc2)CC(C)O1 (stereo not drawn),5.96,4.68,3.99
CN(C)CCCOc1ccc(CCCCc2ccc(Cl)cc2C(=O)c2ccccc2)cc1,13.3,10.2,7.71

# Source: ChEMBL document CHEMBL3433997, “St. Jude Leishmania screening dataset” (2016)
